High-throughput results deposited in PubChem by The Scripps Research Institute Molecular Screening Center.
PRMT1 inh: inhibitors of human PRMT1; recombinant PRMT1, activity-based probe fluorescence polarization; inhibition, % at 2.79 µM; hit rate 1.3% among 370,000; AID 652257;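 active = inhibition above about 21% made by adding two undisclosed values, limit read from the data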
Target sequence (Q99873 whole entry, looked up): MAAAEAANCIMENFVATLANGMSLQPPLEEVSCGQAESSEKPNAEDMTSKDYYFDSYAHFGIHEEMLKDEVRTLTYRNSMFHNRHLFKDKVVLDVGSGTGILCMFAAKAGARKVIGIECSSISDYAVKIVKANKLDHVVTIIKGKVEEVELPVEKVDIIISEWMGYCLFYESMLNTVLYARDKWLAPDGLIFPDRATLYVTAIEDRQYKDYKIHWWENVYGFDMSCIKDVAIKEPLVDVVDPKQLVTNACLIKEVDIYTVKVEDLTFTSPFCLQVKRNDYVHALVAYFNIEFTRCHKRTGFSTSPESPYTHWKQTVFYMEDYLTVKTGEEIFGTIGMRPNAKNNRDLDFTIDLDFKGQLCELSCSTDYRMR
rCAG binder-1: r(CAG) repeat RNA binding. AID 651821. TO-PRO-1 dye displacement fluorescence. inhibition, % at 3 µM. hit rate 1.3% among 370,000;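 active = inhibition above the plate cutoff, the mean of all test compounds on that plate plus 3 SD, cut at about 35% in these data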;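 also: 0% = DMSO alone and 100% = 100 µM mitoxantrone as full dye displacement; higher means more dye released from RNA so lower well fluorescence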
LEDGF integ inh: blocks HIV-1 LEDGF/p75-dependent DNA integration; inhibition, % at 3.7 µM; TR-FRET IN-LEDGF/p75 DNA integration, Eu/Cy5; hit rate 0.64% among 370,000;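 active = inhibition above the screen-wide mean plus 3 SD, cut at about 13% in these data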;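 also: signal is the Cy5 over europium emission ratio at 671 and 618 nm; 0% = plate median of compound wells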
UHRF1 binding: blocks human UHRF1 binding to methylated DNA | Q96T88 | hit rate 0.75% among 370,000 | inhibition, % at 4.4 µM | UHRF1 binding to methylated oligo, TR-FRET; in the data active = inhibition above about 21%;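 also: UHRF1 SRA domain binding a hemimethylated CpG hairpin DNA probe; 0% = median of test compound wells and 100% = reference inhibitor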
MBD2 DNA inh: MBD2-methylated oligo binding inhibition | TR-FRET, MBD2 binding to methylated oligonucleotide | inhibition, % at 4.4 µM | hit rate 0.31% among 370,000; in the data active = inhibition above about 13%
Target sequence (Q9UBB5 whole entry, looked up): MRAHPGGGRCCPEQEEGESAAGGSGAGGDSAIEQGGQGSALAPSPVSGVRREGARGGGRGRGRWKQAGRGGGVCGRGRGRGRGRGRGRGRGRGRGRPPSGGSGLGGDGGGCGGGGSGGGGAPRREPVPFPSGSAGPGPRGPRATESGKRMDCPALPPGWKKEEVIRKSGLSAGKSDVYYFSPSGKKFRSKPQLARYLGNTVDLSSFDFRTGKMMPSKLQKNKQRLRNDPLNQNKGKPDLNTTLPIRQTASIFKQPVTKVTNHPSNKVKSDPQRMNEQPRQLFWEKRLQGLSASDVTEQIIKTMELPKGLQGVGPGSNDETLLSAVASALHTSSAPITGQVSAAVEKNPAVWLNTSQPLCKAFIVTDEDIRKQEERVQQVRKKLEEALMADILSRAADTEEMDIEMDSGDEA
ABHD5-PLIN5 inh: inhibitors of human ABHD5-perilipin-5 interaction; inhibition, % at 4 µM; hit rate 0.78% among 360,000; Split G. princeps luciferase complementation, luminescence, 4 h; Q00G26+Q8WTS1;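 active = inhibition above the mean inhibition across every tested compound plus 3 SD, cut at about 22% in these data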;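 also: 0% = DMSO only wells and the 100% control is not disclosed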
rCAG binder conf: r(CAG) RNA repeat binding, confirmation | inhibition, % at 3 µM | AID 652065 | TO-PRO-1 dye displacement fluorescence | shares compounds with rCAG binder-1 | hit rate 70% among 4,300;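 active = inhibition above a per-plate cutoff, the mean inhibition of sample wells plus 3 SD, cut at about 35% in these data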;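 also: loss of TO-PRO-1 fluorescence as compound displaces dye from 1x1 AA loop RNA; 0% = DMSO only wells and 100% = 100 µM mitoxantrone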
DNA CAG counter: counter-screen for rCAG RNA binders: DNA CAG dye complex inhibitors; shares compounds with rCAG binder-1; d(CAG) DNA oligo TO-PRO-1 dye displacement, fluorescence; inhibition, % at 3 µM; hit rate 94% among 4,300; AID 652068;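 active = inhibition above its plate's cutoff, the mean test-well inhibition plus 3 SD, cut at about 4.8% in these data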;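 also: 0% = DNA dye mix with DMSO and 100% = 100 µM mitoxantrone; hits displace the dye from DNA and so lower well fluorescence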
dCAG dye DR: disrupts DNA CAG TO-PRO-1 complex in dose response; shares compounds with rCAG binder-1; DNA CAG/GTC duplex TO-PRO-1 dye displacement fluorescence; IC50, µM; hit rate 20% among 250; in the data active = IC50 below about 10 µM
dCAG DNA bind: counter-screen for rCAG binders: DNA CAG TO-PRO-1 complex inhibitors, late stage | hit rate 80% among 30 | d(CAG) DNA duplex TO-PRO-1 dye displacement, fluorescence | AID 720649 | shares compounds with rCAG binder-1 | IC50, µM
rCAG binder-2: molecules binding r(CAG) RNA repeats, late stage dose response; shares compounds with rCAG binder-1; r(CAG) RNA TO-PRO-1 dye displacement, fluorescence; IC50, µM; hit rate 100% among 30
* = called active by the depositor; i = inactive; . = no result shown. Compounds with a hit are over-represented: about 4.1% of the library has one in this group of screens. Unless noted, no rule for the calls is given here.

SMILES | PRMT1 inh | rCAG binder-1 | LEDGF integ inh | UHRF1 binding | MBD2 DNA inh | ABHD5-PLIN5 inh | rCAG binder conf | DNA CAG counter | others
CC(=C\C=O)/C(C)=C/CC[C@@H]1O[C@@H]2C[C@@H]3O[C@](C)(C[C@H]4C[C@H](O)[C@@H]5O[C@@H]6C[C@H](O)[C@@H](C)O[C@@]6(C)CC[C@H]5O4)[C@@H](O)CC[C@@]3(C)O[C@H]2[C@@H](O)[C@@H]1C | 5.5 | . | 0.9 | 5.0 | 8.2 | . | . | .
CCOC(=O)N/N=C/c1cc(OC)c(O)c(OC)c1 | 0.4 | 1.7 | -3.7 | 0.9 | 3.2 | 4.3 | . | .
Cc1ccc(C(=O)NC2CCCCN(Cc3ccc(Cl)cc3)C2=O)c(C)c1 (configuration not stated) | 1.3 | 0.0 | -1.1 | -1.9 | -6.7 | . | . | .
COc1ccc(CC(N)c2csc(NC(=O)Nc3ccc(F)cc3)n2)cc1 (configuration not stated) | -3.4 | 42.6* | 0.5 | -1.5 | 0.4 | -9.8 | 21.2 | 9.5*
COC(=O)CSc1nnc(-c2ccc(NS(=O)(=O)c3ccc(Cl)s3)cc2)o1 | -1.3 | 38.5* | -3.1 | 0.5 | -3.6 | . | 28.9 | 5.8*
CCOC(=O)C1=C(C)NC(SCC(N)=O)=C(C#N)C1c1cccs1 (configuration not stated) | -2.3 | 0.8 | -1.9 | -0.6 | 0.5 | -7.0 | . | .
CN(C)/C=C(/C#N)C(=O)c1cccc(Oc2ccc(C(C)(C)C)cc2)c1 | -0.9 | 50.1* | -1.9 | -0.2 | 2.5 | 0.9 | 19.6 | 6.1*
O=C(O)CSc1nc(-c2ccccc2)nc2c1oc1ccccc12 | -1.2 | 58.8* | 1.7 | 0.6 | -2.9 | 0.8 | 48.5* | 13.6*
CCCC[C@@H]1Cc2[nH][nH]c(=O)c2[C@H](c2ccc3ccccc3c2)O1 | 0.1 | 26.8 | 4.9 | -8.9 | -1.9 | 16.6 | . | .
COc1ccc(C(=O)Nc2ccc(S(=O)(=O)Nc3onc(C)c3C)cc2)c(OC)c1 | 6.7 | 40.7* | 1.6 | 1.1 | 6.8 | -3.0 | 20.3 | 4.0
Fc1ccc(CN2CCCN(C(=S)Nc3ccc(F)cc3)CC2)cc1 | -3.8 | -3.6 | 0.9 | -1.5 | -2.6 | 4.6 | . | .
Nc1ncc(Br)cc1S(=O)(=O)Nc1cc(C(F)(F)F)cc(C(F)(F)F)c1 | 7.3 | 80.8* | -1.9 | 5.7 | -2.1 | -6.3 | 65.0* | 27.0* | dCAG dye DR=i
COc1ccc(C(C(=O)Nc2c(C)cccc2C)n2c(=O)c(-c3ccccc3)nc3ccccc32)cc1 (configuration not stated) | 3.3 | 7.7 | -5.0 | 1.7 | 2.8 | -3.6 | . | .
CCC(=O)Nc1c2c(nn1-c1ccc(OC)cc1)CS(=O)C2 (configuration not stated) | 0.9 | 2.7 | -2.2 | 0.5 | 5.9 | 4.4 | . | .
COc1ccc(CCc2nnc(N)s2)cc1OC | 0.6 | -0.3 | -3.0 | 0.8 | -0.6 | -8.0 | . | .
C[C@H]1CN(C(=O)OC(C)(C)C)CCN1c1ccc(Br)c(C#N)c1 | 0.7 | -0.3 | -1.8 | 1.0 | 2.1 | . | . | .
COc1ccc(Cn2c(=S)[nH]c3cc(OC)c(OC)cc3c2=O)cc1 | -1.3 | -1.4 | 3.0 | 1.4 | -0.1 | 0.9 | . | .
O=C(Cn1nnc(-c2cccc(C(F)(F)F)c2)n1)NNS(=O)(=O)c1cccc(C(F)(F)F)c1 | 1.4 | 53.7* | 4.9 | 2.6 | 9.3 | -1.5 | 37.6* | 10.2*
N#Cc1c(-c2ccccc2)nc(SCC(=O)Nc2ccccc2F)[nH]c1=O | 16.2 | 44.0* | -6.3 | 1.8 | 1.1 | -0.8 | 31.6 | 8.2*
Cc1ccc(S(=O)(=O)NN2C(=O)/C(=C/c3ccccn3)SC2=S)cc1 | 2.0 | 44.6* | -1.2 | 1.7 | -1.8 | -8.4 | 35.2* | 8.5*
CCC(Sc1nc(-c2ccccc2)c(C#N)c(=O)[nH]1)C(=O)Nc1nnc(C)s1 (configuration not stated) | -2.9 | 43.9* | 1.4 | 0.9 | -4.5 | 7.4 | 42.6* | 11.9*
COc1ccc(OCC(=O)Nc2ccc3c(c2)nc(CCN2CCC(C)CC2)n3C)cc1 | -3.5 | -8.5 | 1.4 | 4.4 | -1.3 | 9.5 | . | .
O=C(CSc1nnc(-c2cccnc2)n1-c1ccc(Cl)cc1)c1ccc(F)cc1 | 8.4 | 1.3 | -3.3 | -3.2 | -0.3 | . | . | .
Cc1cc(-c2nc3cccnc3s2)ccc1NS(=O)(=O)c1ccc2c(c1)OCCO2 | -1.9 | 38.0* | -1.1 | -0.1 | 2.2 | 4.2 | 47.2* | 13.6*
O=S1(=O)c2ccc(Br)cc2OC[C@@H](Cc2ccccc2)N1Cc1cn(CCC2OCCCO2)nn1 | -2.8 | 3.3 | -2.1 | -0.8 | -2.8 | . | . | .
SMILES | PRMT1 inh | rCAG binder-1 | LEDGF integ inh | UHRF1 binding | MBD2 DNA inh | ABHD5-PLIN5 inh | rCAG binder conf | DNA CAG counter | others
COC(=O)C1=C(C)N(Cc2cccc(C(F)(F)F)c2)C(=NCC2CC2)NC1c1ccccc1C(F)(F)F (configuration not stated) | -1.9 | 3.3 | -3.8 | -1.1 | 0.0 | . | . | .
COc1cccc(-c2coc3c(C)c4oc(=O)c(CCC(=O)O)c(C)c4cc23)c1 | 11.4 | 58.0* | 7.9 | 1.2 | 7.9 | 11.6 | 74.1* | 33.8* | dCAG dye DR=i
COc1ccccc1N1C(=O)C2C3C=CC(CC3)C2C1=O (configuration not stated) | -0.1 | -2.9 | -4.6 | 3.3 | 8.1 | -3.1 | . | .
CC1CCN(c2ccc(C(=O)O)cc2NS(=O)(=O)c2ccc(C(C)(C)C)cc2)CC1 | 1.2 | 64.5* | 5.0 | 0.9 | 8.2 | . | 63.7* | 25.7*
CC(C)CN1C(=O)C[C@@]2(C(=O)N(C)c3ccc(NS(=O)(=O)C4CCCCC4)cc32)C1c1ccccc1 (some centres not stated) | -3.1 | 2.6 | 6.0 | -2.2 | -5.3 | . | . | .
O=C(/C=C/c1ccco1)NCc1ccco1 | -0.3 | 3.0 | 6.0 | -2.0 | 1.8 | 7.1 | . | .
COc1ccc(-c2cc(C(=O)NNC(=S)NC(=O)c3c(-c4ccccc4)noc3C)[nH]n2)cc1 | 1.9 | 70.1* | -11.4 | 21.5* | 1.1 | -2.3 | 74.7* | 32.6* | dCAG dye DR=i;dCAG DNA bind=i;rCAG binder-2=0.989*
CCCC1CCC2(CC1)CCC2OC(=O)Nc1ccc2c(c1)OCO2 (configuration not stated) | 2.1 | . | -0.2 | -0.8 | -0.1 | . | . | .
COC(=O)c1sccc1NC(=O)CSc1ccccc1NS(=O)(=O)c1ccccc1Cl | -1.2 | 35.5* | -3.0 | -1.6 | 0.3 | 1.6 | 61.9* | 19.9*
